We go through 115 compounds from PubChem BioAssay AID488969 (Vanderbilt High Throughput Screening Facility, 2010).

Whole data set: some 110,000 compounds, median “z-score” near -0.1, cut for the highest 2% near 2. What follows is part of a selection rich in the highest values, with near analogues and random picks from the rest. Active and inactive are the calls of the source.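 Rule for the calls: active = z-score in the third read window above 3 or below -3; inactive = the rest.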

The target of the test is Metabotropic glutamate receptor 8 (Rattus norvegicus) (UniProt P70579). Description: rat mGluR8 modulators via GIRK flux, primary screen, cell-based, thallium flux, HTS (AID 488969). As to conditions: HEK293 rat mGluR8, GIRK (G protein-gated inwardly rectifying potassium channel) thallium flux, FluoZin2; at 10 µM; stronger effect = higher value; submaximal glutamate (EC20) added with thallium.
Chain of Metabotropic glutamate receptor 8 (Rattus norvegicus) (P70579 whole entry, looked up): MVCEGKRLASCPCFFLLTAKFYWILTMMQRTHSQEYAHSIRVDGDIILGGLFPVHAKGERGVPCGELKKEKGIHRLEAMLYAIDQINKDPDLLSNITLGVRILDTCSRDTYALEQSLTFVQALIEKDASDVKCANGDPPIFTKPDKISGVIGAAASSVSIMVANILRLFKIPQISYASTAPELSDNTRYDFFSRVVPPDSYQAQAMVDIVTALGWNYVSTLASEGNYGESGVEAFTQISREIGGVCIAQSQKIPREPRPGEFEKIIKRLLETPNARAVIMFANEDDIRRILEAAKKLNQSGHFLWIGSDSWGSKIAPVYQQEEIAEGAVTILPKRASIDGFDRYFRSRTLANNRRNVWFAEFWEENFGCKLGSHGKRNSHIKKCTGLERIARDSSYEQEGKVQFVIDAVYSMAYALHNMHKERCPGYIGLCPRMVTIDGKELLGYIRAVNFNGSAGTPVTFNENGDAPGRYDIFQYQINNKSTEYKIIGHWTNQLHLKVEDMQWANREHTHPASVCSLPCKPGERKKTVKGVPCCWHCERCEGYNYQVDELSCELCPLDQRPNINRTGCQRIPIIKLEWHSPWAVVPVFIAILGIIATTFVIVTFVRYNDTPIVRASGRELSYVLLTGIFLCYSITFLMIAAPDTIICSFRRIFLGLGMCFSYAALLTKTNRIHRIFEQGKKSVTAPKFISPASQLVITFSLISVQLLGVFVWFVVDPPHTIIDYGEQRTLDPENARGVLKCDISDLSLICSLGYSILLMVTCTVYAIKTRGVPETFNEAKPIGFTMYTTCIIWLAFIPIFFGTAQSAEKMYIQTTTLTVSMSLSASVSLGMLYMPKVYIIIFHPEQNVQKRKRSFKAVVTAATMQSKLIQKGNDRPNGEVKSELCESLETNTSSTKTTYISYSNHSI
For `O=C(Nc1ccc2c(c1)OCCO2)c1ccc2nccnc2c1`, the z-score is 0.215.
The result for `Cc1c(C#N)c2ncn(Cc3ccccc3)c(=O)c2n1-c1ccccc1` reads -0.85; that for `Cc1ccc(S(=O)(=O)NCCC(=O)NC2CCCC2)cc1`, 0.757.
The compound `Cc1nn(C)c(C)c1S(=O)(=O)N(CC(=O)NCCCOC(C)C)c1ccc(C(C)C)cc1` gave a z-score of -0.0899.
Regarding `Nc1nnnn1/N=C/c1ccc(N2CCCCC2)c([N+](=O)[O-])c1`, the z-score is 1.18.
Regarding `NC(=S)N/N=C/c1ccc(C(F)(F)F)cc1`, the z-score is 0.721.
Compound `Cc1onc(-c2ccccc2Cl)c1C(=O)NC1CCS(=O)(=O)C1` (stereo not given) returned a z-score of -0.0472.
On to `O=C(N/N=C/c1ccncc1)c1cc(Br)ccc1OCc1ccccc1`, for which the z-score amounted to 0.109.
Under `COc1cc2cc(CN(CCc3ccccc3C)C(=S)NCCCN(C)C)c(=O)[nH]c2cc1OC` stands 0.66.
Regarding `CC(C)Cn1cc(C(=O)NC2CCN(Cc3ccccc3)CC2)c2c3ccccc3n(C)c2c1=O`, the z-score was determined as -0.13.
Under `CC(C)c1nc(-c2ccccc2)c(-c2ccccc2)[nH]1` stands -0.0702; under `CC1CCN(CCCOc2ccc(OCc3ccccc3)cc2)CC1`, 0.441.
Under `CCOC(=O)c1cc(-c2ccc(Cl)cc2)nc2c1c(C)nn2CCC#N` stands 3.13 (active); under `COc1ccc(OCC(=O)Nc2ccc(C)cc2)cc1`, -0.351; under `CC1CCCN(C(=O)CSc2nnc3n(C4CCCC4)c(=O)c4ccccc4n23)C1` (stereo not given), -0.217.
The result for `CCCCn1c(SCC(N)=O)nc2c(sc3ccccc32)c1=O` reads 3.23 (active); that for `CCOC(=O)Nc1cccc(NC(=O)c2cc(OC)cc(OC)c2)c1`, -0.454; that for `CC(=O)Nc1ccc(C(=O)N/N=C/c2cccnc2)cc1`, -0.709.
Consider `COC(=O)NCc1ccc(S(=O)(=O)N2CCOCC2)cc1`, for which the z-score stood at 0.235.
The result for `Cc1c(NC(=O)CSc2ncn[nH]2)c(=O)n(-c2ccccc2)n1C` reads 0.565; that for `Cc1ccc(-c2nnc(SCC(=O)Nc3ccc4c(c3)OCCO4)n2N)cc1`, 14.1 (active).
The result for `CNC(=O)CSc1nc2c(c(=O)n(C)c(=O)n2C)n1Cc1ccc(C)cc1` reads 2.07.
In the case of `Cc1ccc(OCc2nc(-c3ccc(-n4cccc4)cc3)no2)cc1C`, the z-score was -0.0508.
The result for `CCOC(=O)CCCCC(=O)c1[nH]c(=O)[nH]c1CSCCO` reads 0.565.
The result for `C=CCn1c(SCC(=O)c2[nH]c(C)c(C(=O)OCC)c2C)nc2scc(-c3ccc(OC)c(OC)c3)c2c1=O` reads -0.123; that for `CC(=O)N(Cc1ccc(F)cc1)C1=C(NCCc2ccccc2)C(=O)c2ccccc2C1=O`, 1.71e-05; that for `CN1CCC(=NNC(=O)C(=O)NC2CCCC2)CC1`, -0.0552.
Under `Cc1ccc(C(=O)Nc2nnc(-c3ccco3)o2)cc1C` stands 0.973.
`N#Cc1c(NC(=S)NC(=O)c2ccccc2)sc2c1CCCC2` displayed a z-score of 0.0146.
For the compound `Cc1cc(NS(=O)(=O)c2ccc(NC(=O)c3oc4ccccc4c3C)cc2)no1`, the z-score is 0.155.
Under `CC(C)(C)c1ccc2c(c1)C(=O)c1ccccc1C2=O` stands -0.283; under `O=c1c(-c2ccco2)[n+]([O-])c2ccccc2n1OCc1ccccn1`, -0.153.
The result for `CN(Cc1ccccc1)c1ccc(N2C(=O)CCCC2=O)cc1[N+](=O)[O-]` reads -0.202; that for `Oc1c(N=Nc2ccccn2)ccc2ccccc12`, 13.6 (active); that for `C=C(C)C1CC=C(C)/C(=N\NC(=S)Nc2ccc(C)cc2)C1` (stereo not given), 0.799.
With `O=C(CCn1nc(-c2ccccc2)ccc1=O)N1CCOCC1`, the z-score is 0.676.
Under `CCOC(=O)COc1cc(Br)c(/C=N/Nc2ccccc2)cc1OC` stands -0.0959.
For the compound `O=[N+]([O-])c1cccc(-c2nnc(-c3ccc4c(c3)OCO4)o2)c1`, the z-score was found to be -0.286.
The compound `COc1cccc(C2C3=C(CC(C)(C)CC3=O)Nc3cc4c(cc32)OCO4)c1` (stereo not given) returned a z-score of 2.12.
Under `CCC(=O)NCc1cc(-c2nn(C)c(=O)c3ccccc23)ccc1C` stands -0.415; under `COC(=O)C1C2C=CC3(CN(Cc4ccco4)C(=O)C13)O2` (stereo not given), 0.49; under `CCc1nnc(NC(=O)CSc2nnc(-c3c[nH]c4ccccc34)n2CC)s1`, 5.79 (active).
Under `COc1cc2c(cc1NC(=O)Nc1ccccc1)oc1ccccc12` stands -0.0976.
The result for `CCSc1nnc(NC(=O)C(CC)(C(F)(F)F)C(F)(F)F)s1` reads -0.322; that for `CCOC(=O)Cc1csc(NC(=O)Nc2ccccc2)n1`, 3.05 (active).
As for `CCc1ccccc1NC(=S)NCc1ccc2c(c1)OCO2`, the z-score was -0.0875.
Under `Cc1ccc(C(=O)NC(=S)Nc2ccc(S(=O)(=O)N(C)c3ccccc3)cc2)cc1` stands 0.95; under `COc1cccc(C(=O)Cn2c(=O)n(CC3CCCO3)c(=O)c3ccccc32)c1` (stereo not given), -0.719.
The compound `CC(=O)NC(=S)Nc1ccc(NC(=O)COc2ccc(Cl)cc2Cl)cc1` gave a z-score of -0.0173.
The result for `CCOC(=O)C(Oc1ccc2c(-c3ccccc3)cc(=O)oc2c1C)c1ccccc1` (stereo not given) reads -0.0738; that for `c1cn(CC2(Cn3ccnc3)COC2)cn1`, 3.15 (active); that for `C/C(=N\Nc1ccc(C(=O)O)cc1)c1nc2ccccc2n1C`, -0.702.
Under `O=C(NNC(=S)Nc1ccccc1)c1cccc(Br)c1` stands 3.98 (active).
As to `CC1CCN(S(=O)(=O)c2ccc(NC(=O)CN3CCCC(C)C3)cc2)CC1` (stereo not given), the z-score is 0.282.
Consider `O=C(/C=C/c1ccccc1)NC(NC(=S)Nc1ccc(Cl)cc1Cl)C(Cl)(Cl)Cl` (stereo not given), for which the z-score was 0.717.
Under `O=C(CCCc1c[nH]c2ccccc12)N1CCN(c2ccc(N3CCOCC3)nn2)CC1` stands -0.501; under `Cc1ccc(CO/N=C\Cc2snc(Sc3ncc(C(F)(F)F)cc3Cl)c2C#N)cc1`, 0.0198; under `CC(C)c1ccc(S(=O)(=O)c2n[nH]n3c2nc(=O)c2ccccc23)cc1`, 2.66.
For the compound `Cc1cc(C)c2nc(SCC(=O)NCCC3=CCCCC3)cc(C)c2c1`, the z-score is 3.98 (active).
Turning to `c1ccc2nc3c(cc2c1)CCCCCC3`, the z-score was -0.0331.
On to `O=C1/C(=C\Nc2ccc(Cl)cc2)CCN1c1ncccn1`, for which the z-score is 0.111.
As to `O=S(=O)(Nc1cc(Cl)ccc1N1CCCCC1)c1cccs1`, the z-score was 7.03 (active).
For `COc1ccc(N2C(=O)/C(=C/c3cccnc3)NC2=S)cc1`, the z-score was -0.439.
In the case of `O=C(Oc1ccc([N+](=O)[O-])cc1)c1cccnc1`, the z-score was -0.0965.
The result for `COc1ccc(/C=C/C(=O)NC(=S)NN2CCCCC2c2cccnc2)cc1OC` (stereo not given) reads 0.0576; that for `Cc1nn(C)cc1C1Nc2ccccc2C(=O)N1O` (stereo not given), -0.121; that for `COc1ccc(-c2nnc(SCC(=O)Oc3ccc(C)cc3)o2)cc1`, -0.915.
Under `S=c1nc(-c2ccccc2)oc2c1CCCC2` stands -0.0866.
Under `COc1cc(C)c(NC(=S)Nc2ccc(Cl)c(Cl)c2)cc1OC` stands 0.396; under `CC(C)c1nc(C#N)c(NCCCn2ccnc2)o1`, 0.481; under `Cc1cc(C)nc(-n2nc(C)cc2Nc2ccccc2)n1`, -0.115.
Regarding `Cn1ccnc1C(O)(c1nnc(-c2ccccc2)o1)C(F)(F)F` (stereo not given), the z-score turned out to be -1.19.
Under `S=c1[nH]cc(-c2ccccc2)n1-c1ccccc1` stands 0.267; under `O=C(CSc1nnc(Nc2ccccc2)s1)NN1C(=O)NC2(CCCCC2)C1=O`, 2.14.
Under `Cc1ccc2nc(SCC(=O)NC3CCCc4ccccc43)[nH]c2c1` (stereo not given) stands 0.164; under `CC(OC(=O)C1=COCCO1)C(=O)Nc1ccc(Oc2ccccc2)cc1` (stereo not given), 0.0205; under `O=C(Nc1nnc(CSCc2ccc(F)cc2)s1)c1cccc([N+](=O)[O-])c1`, -0.37.
On to `Cc1cccc(OCCCSc2nc3ccccc3[nH]2)c1`, for which the z-score was 0.357.
Take `O=C(COc1ccccc1Cl)Nc1cc(Cl)ccc1Oc1ccccc1`: the z-score is -0.0408.
The result for `Cc1ccc(C)c(OCC(=O)N/N=C/c2c(C)nn(-c3ccccc3)c2Cl)c1` reads 2.98; that for `COc1cc(NC(=O)c2cc3sccc3n2C)cc(OC)c1`, -0.0259; that for `CCOC(=O)Cc1cc(-c2ccc(O)cc2)nc2ccc3ccccc3c12`, 0.0725.
The result for `CC(=O)Nc1ccccc1OCC(=O)c1ccc2c(c1)OCO2` reads 2.07.
The result for `CCOc1ccc2cc(S(=O)(=O)n3ccnc3C)ccc2c1` reads 0.917; that for `CCS(=O)(=O)c1ccc(S(=O)(=O)CC)s1`, -0.137.
`COc1ccc(OC)c(NC(=O)CSc2nc(C)cs2)c1`: the z-score was 0.389.
As to `CCOc1cc(-c2noc(-c3cccnc3)n2)ccc1OC`, the z-score is 3.79 (active).
Compound `Cn1cccc1/C=N/n1c(-c2ccc(Cl)cc2Cl)n[nH]c1=S` returned a z-score of 2.46.
For `COc1ccc(Cl)cc1NC(=O)c1ccco1`, the z-score turned out to be -0.426.
Under `CCCCCn1c(=O)[nH]c2cc(C(=O)N3CCN(CC)CC3)ccc2c1=O` stands 0.0715.
`CC(C)=NNc1nc(-c2ccccc2)cs1`: the z-score came to -0.203.
Compound `CC1(C)COC(c2cc([N+](=O)[O-])ccc2Cl)=N1` registered a z-score of -0.41.
Under `CCCc1cc(=O)[nH]c(/N=C(/NC(=O)c2ccccc2)Nc2ccc3c(c2)OCCO3)n1` stands -0.0513; under `OC(CN1C2=NCCCN2c2ccccc21)c1ccc(Br)cc1` (stereo not given), 3.3 (active).
Under `COc1ccc(-c2nsc(SCC(=O)Nc3ccc4c(c3)OCO4)n2)cc1` stands -0.142; under `CC(/C=N/n1c(-c2ccccc2)n[nH]c1=S)=C\c1ccco1`, 6.02 (active).
The result for `O=C(Nc1cc(C(F)(F)F)ccc1N1CCCC1)c1cccnc1` reads 0.0707.
As to `CCOCCCNC(=O)Cc1c(C(=O)O)[nH]c2ccc(Cl)cc12`, the z-score came out at 0.12.
The result for `COc1cccc(/C=N/n2cnc3ccccc32)c1OC` reads -0.147; that for `CCC(=O)Nc1ccc(N2CCCCC2)cc1`, -0.169; that for `CC(C)N(CCn1c(=S)[nH]c2ccccc2c1=O)C(C)C`, 2.64.
`CCC(=O)c1ccc(N2CCCC2)c(F)c1` showed a z-score of 0.0378.
As to `Cc1ccccc1-c1nc(CN2CCC(C(=O)NCC3CCCO3)CC2)c(C)o1` (stereo not given), the z-score came out at -0.924.
`Cc1cccc2sc(NC(=O)CN3C(=O)c4ccccc4C3=O)nc12` showed a z-score of -0.16.
The result for `COc1ccc(CNC(=O)C2CCN(S(=O)(=O)c3c(C)n[nH]c3C)CC2)cc1` reads -0.115.
Under `Cc1ccc(C(=O)CC(=O)COc2ccc(Cl)cc2)cc1` stands 5.07 (active).
For `C=CCOc1cccc(/C=N/NC(=O)CN(c2cc(Cl)ccc2OC)S(=O)(=O)c2ccc(C)c([N+](=O)[O-])c2)c1`, the z-score is -0.0532.
The result for `O=C1CCCC(=O)C1=C1SCCCS1` reads -0.18; that for `Cc1ccc(NC(=O)Cc2ccccc2Cl)cc1S(=O)(=O)N(C)C`, 12.9 (active).
The result for `Cc1cccc(CCNC(=O)C2CCC(CNc3c(N4CCCC4)c(=O)c3=O)CC2)c1` (stereo not given) reads -0.262.
The result for `COCCn1c(=S)[nH]c2cc(C(=O)N3CCN(c4ccc(F)cc4)CC3)ccc2c1=O` reads 4.3 (active); that for `N=c1n(Cc2ccccc2)c2ccccc2n1CC(O)c1ccco1` (stereo not given), 0.39; that for `COC(=O)c1cn(-c2ccccc2)c(C)c1C(=O)OC`, -0.11.
`Cc1nc2nc(-c3ccco3)[nH]n2c(=O)c1Cc1ccccc1`: the z-score is -1.16.
`COc1ccc(-c2nc(Cn3c(SCc4ccc(F)cc4)nc4ccncc43)c(C)o2)cc1OC` showed a z-score of 0.565.
